The full ranking holds about 25,000 sequences; the median of “ln(normalized median fluorescence intensity)” is about 9.3, and the highest 2% start at about 10. This is one part of a sample in which the highest values are shown more often than they occur.

The results in this text go back to the supplement of paper PMC11417369.

The subject of this assay is PF3D7_0420300 AP2 domain 1 (GST-tagged). The assay can be described thus: gcPBM binding intensity (ln(normalized median fluorescence intensity)); higher = stronger DNA binding. An outline of the steps: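 Each value is the highest Masliner-normalised natural-log median intensity across replicate spots of either orientation of a probe. The probes were primer-extended double-stranded 36-bp intergenic genomic sequences on an Agilent 4 × 180k array, alongside negative controls, exposed for 1 h to GST-tagged P. falciparum DNA-binding domains expressed in E. coli. Bound protein was picked up with Alexa488 anti-GST antibody and scanned at 488 nm.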
“CAATATAAAAAACACACACACAAACATATATTTATA [CACACA_site3703]”: the “gcPBM binding intensity (ln)” value is 10.1.

As to “TATACGTATACCTATACACACATATATATATATATA [CACACA_site1273]”, the “gcPBM binding intensity (ln)” value amounted to 9.49.

Regarding “AAAAGTTTTATTTAAATGAATTAATCTTTACTATAT [CACACA_negctrl_site282]”, the “gcPBM binding intensity (ln)” value amounted to 9.07.

As to “TATATAACTGTCTTCACACACACATATAAATAAATA [CACACA_site7317]”, the “gcPBM binding intensity (ln)” value was 9.77.

As for “TATGAAATATTTATACACAGAACTTCATAATTTTCA [TGCATGCA_negctrl_site509]”, the “gcPBM binding intensity (ln)” value amounted to 9.04.

Take “CCATAAAACTATAATACACACATATAGATTAACATA [CACACA_site7849]”: the “gcPBM binding intensity (ln)” value was 9.7.

“AAGGATCACGCACAAACACACATATTTATATTTATA [CACACA_site6405]”: the “gcPBM binding intensity (ln)” value is 9.47.

“AAATATTAGTAACACAGACACACAAAAAAAAAAAAA [CACACA_site2175]”: the “gcPBM binding intensity (ln)” value worked out at 9.5.

Regarding “TGTAGTCTGGAGAAAAGTACATAGTATCTGGTAGCT [XGTACX_site2031]”, the “gcPBM binding intensity (ln)” value was determined as 9.32.

Regarding “AATGACAACCTTGTCACACATATATATATATATATA [CACACA_site5977]”, the “gcPBM binding intensity (ln)” value was found to be 9.17.

For the sequence “TTTTTTTTTTTTGTCACACATATGGAATATATCTAT [CACACA_site5899]”, the “gcPBM binding intensity (ln)” value was found to be 9.26.

As to “CACGCACGCACATACACACACATACACATATAAATA [CACACA_site6907]”, the “gcPBM binding intensity (ln)” value was 9.95.

Take “TCAAATTTAATCATAACACACATTCACATATGAATT [CACACA_site3199]”: the “gcPBM binding intensity (ln)” value amounted to 9.16.

As for TATATATATATAATAGTGCATAAATAAATATATAAA, the “gcPBM binding intensity (ln)” value worked out at 9.28.

“TGGTAATACCCATACACACACACATACCCATATATA [CACACA_site5509]”: the “gcPBM binding intensity (ln)” value came to 10.1.

With “TTAATGGAAAAATAGGCACACACACCGATATACATA [CACACA_site8356]”, the “gcPBM binding intensity (ln)” value is 9.94.

For “CGCACTAAAAAACACACACACACACCCATATATATA [CACACA_site4152]”, the “gcPBM binding intensity (ln)” value is 10.3.

Regarding “AAATTCTTAACCCAACGTACATATAATAAATTCTTA [XGTACX_site8538]”, the “gcPBM binding intensity (ln)” value is 9.1.

Regarding “TCAAGAGTTATATAAACACACATACATACAGACATA [CACACA_site6998]”, the “gcPBM binding intensity (ln)” value was determined as 9.6.

For the sequence “ATATATATATATTATGTGCGCATATACCATTTTAAT [GTGCAC_site9575]”, the “gcPBM binding intensity (ln)” value amounted to 9.32.

With “TTAAATATAAAAAGTAGTACATTTATATTTACCATA [XGTACX_site2962]”, the “gcPBM binding intensity (ln)” value was 8.96.

On to “TGGGAGCACAGACACACACACACACCCATATATATA [CACACA_site335]”, for which the “gcPBM binding intensity (ln)” value worked out at 10.1.

For the sequence “CAAATACAGAAACACACACACATATACATATATATA [CACACA_site3498]”, the “gcPBM binding intensity (ln)” value stood at 9.97.

With “AAAAAAAAAAATATCACACACACATAAATATAAACC [CACACA_site2278]”, the “gcPBM binding intensity (ln)” value was 10.2.

As for “TTATTTAAACAAATCACACACAAATATATATACATA [CACACA_site2019]”, the “gcPBM binding intensity (ln)” value amounted to 9.71.

“AGGATACACGGACACACACACATATATATATATATA [CACACA_site4654]”: the “gcPBM binding intensity (ln)” value amounted to 9.9.

In the case of “ATAAAAAAAGGACACACACACATATATTTATTTATA [CACACA_site7438]”, the “gcPBM binding intensity (ln)” value was found to be 10.1.
